Records with an inconclusive call do not appear. Calls of active or inactive are those of the source. Unless noted, calls follow the shape of the dose curve; as a rule, active = well fitted curve in the direction sought with a large enough effect in the repeat runs; inconclusive = weak or mixed curves; inactive = no such curve, though single readings can be large; an effect the other way counts as inactive or inconclusive.

A short description of experiment [1]: qHTS assay to identify small molecule antagonists of the estrogen related receptor (ERR) signaling pathway - cell viability counter screen (AID 1224818).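 Also: viability measured after 17.5 h of compound exposure.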 The essentials: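 After a 6 h pre-incubation, ERR cells were dosed by pin tool with compounds, positive/negative controls or DMSO alone. Following 17.5 h at 37 C and 30 min with CellTiter-Fluor, fluorescence was recorded.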

Experiment [2] in a line: qHTS assay to identify small molecule antagonists of the estrogen related receptor (ERR) signaling pathway (AID 1224819; also: nearly all actives have a fitted effect of over 50% in size). Put shortly: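 Luminescence readout (One-Glo, 30 min, RT) of ERR cell line after 18 h compound exposure at 37 C; cells seeded 2,000/well, pre-incubated 6 h, compounds pinned from DMSO stocks.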
(In qHTS, concentration-response curves come from the screen itself.)

Experiment [3] is described as follows: qHTS assay to identify small molecule agonists of the estrogen related receptor (ERR) signaling pathway (AID 1224820). The essentials: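 ERR reporter cell line (from NTP), 2,000 cells/well, incubated 6 h before compound addition, then 18 h at 37 C. Luminescence measured 30 min after One-Glo reagent at room temperature.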
The subject of experiment [4] is estrogen-related receptor alpha (ERRalpha) with PGC-1alpha coactivator, human. As to the kind of experiment: qHTS assay to identify small molecule antagonists of the estrogen related receptor signaling pathway with the pleiotropic PPARgamma coactivator (PGC) (AID 1224821; calls by dose curve; also: nearly all actives have a fitted effect of over 50% in size). Put shortly: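 PGC/ERR reporter cell line, plated 6 h before compound addition, then exposed 18 h at 37 °C. Luciferase activity read by luminescence 30 min after One-Glo addition; decrease indicates antagonism.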

A short description of experiment [5]: qHTS assay to identify small molecule antagonists of the estrogen related receptor signaling pathway with the pleiotropic PPARgamma coactivator (PGC) cell viability counter screen (AID 1224822;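 also: viability read after 17.5 h compound exposure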). The essentials:
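PGC/ERR cells were plated at 2,000 per well and allowed 6 h to settle before compound addition. Following 17.5 h at 37 C, CellTiter-Fluor reagent was added and fluorescence was read 30 min later.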

Experiment [6] in a line: qHTS assay to identify small molecule agonists of the estrogen related receptor signaling pathway with the pleiotropic PPARgamma coactivator (PGC) (AID 1224823). Put shortly:
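PGC/ERR reporter cells seeded 6 h, then exposed to compounds (23 nL in DMSO) for 18 h at 37 C. One-Glo luciferase luminescence read after 30 min at room temperature.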
Potency is read from the fitted curve at half-maximal effect.

As for `Nc1nc2c(ncn2[C@@H]2O[C@H](CO)[C@@H](O)[C@@H]2O)c(=O)[nH]1`, the Potency result in experiment [1], in experiment [2], in experiment [3], in experiment [4], in experiment [5] and in experiment [6] was “inactive” each time.

For the compound `O=C(O)[C@H]1NCCC[C@H]1C(=O)O`, the Potency entry in experiment [1], in experiment [2], in experiment [3], in experiment [4], in experiment [5] and in experiment [6] was “inactive” in each case.

As to `NC1(C(=O)O)CCc2cc(C(=O)O)ccc21` (stereo not given), the Potency result in experiment [1], in experiment [2], in experiment [3], in experiment [4], in experiment [5] and in experiment [6] was “inactive” throughout.

As for `NCCCCN=C(N)N`, the Potency result in experiment [1], in experiment [2], in experiment [3], in experiment [4], in experiment [5] and in experiment [6] was “inactive” throughout.

For `N[C@H](C(=O)O)[C@H](O)C(=O)O`, the Potency result in experiment [1], in experiment [2], in experiment [3], in experiment [4], in experiment [5] and in experiment [6] was “inactive” throughout.

On to `CC1CCN(CC[C@H]2CCCN2S(=O)(=O)c2cccc(O)c2)CC1`, for which the Potency result in experiment [1], in experiment [2], in experiment [3], in experiment [4], in experiment [5] and in experiment [6] was “inactive” in each case.

Take `CCCn1c(=O)c2c(ncn2C)n(CCC)c1=O`: the Potency entry in experiment [1], in experiment [2], in experiment [3], in experiment [4], in experiment [5] and in experiment [6] was “inactive” each time.

Turning to `CN(C)CCCc1cc(C(=O)Nc2ccc(-c3ccncc3)cc2)ccc1O`, the Potency result in experiment [1], in experiment [2], in experiment [3], in experiment [4], in experiment [5] and in experiment [6] was “inactive” throughout.

For the compound `CN1C2CCC1CC(OC(=O)C(O)c1ccccc1)C2` (stereo not given), the Potency result in experiment [1], in experiment [2], in experiment [3], in experiment [4], in experiment [5] and in experiment [6] was “inactive” throughout.

On to `CN1C2CCCC1CC(NC(=O)c1nn(C)c3ccccc13)C2` (stereo not given), for which the Potency entry in experiment [1], in experiment [2], in experiment [3], in experiment [4], in experiment [5] and in experiment [6] was “inactive” each time.

For the compound `Cc1cccc(-c2[nH]ncc2-c2ccc3ncccc3n2)n1`, the Potency result in experiment [1], in experiment [3], in experiment [5] and in experiment [6] was “inactive” in each case. For the same compound, the Potency in experiment [2] is 1230 nM (active); in experiment [4], 1440 nM (active).

`Nc1nc2ccc(Cl)cc2n2c(-c3ccccc3)nnc12`: the Potency result in experiment [1], in experiment [2], in experiment [3], in experiment [4], in experiment [5] and in experiment [6] was “inactive” in each case.

Consider `CC(C)NC[C@H](O)c1ccc(O)c(O)c1`, for which the Potency entry in experiment [1], in experiment [2], in experiment [3], in experiment [4], in experiment [5] and in experiment [6] was “inactive” in each case.

`Cc1cc2c(cc1Cl)N(C(=O)Nc1ccnc3ccccc13)CC2`: the Potency entry in experiment [1], in experiment [2], in experiment [3], in experiment [4], in experiment [5] and in experiment [6] was “inactive” in each case.

Regarding `CCCCCCC(=O)OC1CC(C)(C)NC(C)(C)C1`, the Potency entry in experiment [1], in experiment [2], in experiment [3], in experiment [4], in experiment [5] and in experiment [6] was “inactive” throughout.

`NC1(C(=O)O)CCCCC1`: the Potency entry in experiment [1], in experiment [2], in experiment [3], in experiment [4], in experiment [5] and in experiment [6] was “inactive” throughout.

Turning to `O=Nc1c(-c2c(O)[nH]c3cc(Br)ccc23)[nH]c2ccccc12`, the Potency in experiment [1] is 16200 nM (active); in experiment [3] it was 1680 nM (active); in experiment [5], 11400 nM (active); in experiment [6], 1140 nM (active). The Potency entry in experiment [2] and in experiment [4] was “inactive” throughout.

As to `NC(=O)C(=O)O`, the Potency entry in experiment [1], in experiment [2], in experiment [3], in experiment [4], in experiment [5] and in experiment [6] was “inactive” in each case.

`Brc1ccc([C@H]2CN3CCSC3=N2)cc1`: the Potency result in experiment [1], in experiment [2], in experiment [3], in experiment [4], in experiment [5] and in experiment [6] was “inactive” in each case.

As to `NC[C@@H]1O[C@H](c2ccccc2)Cc2c1ccc(O)c2O`, the Potency entry in experiment [1], in experiment [2], in experiment [3], in experiment [4], in experiment [5] and in experiment [6] was “inactive” each time.

`C[C@@H]1C(=O)NC2=Nc3cccc(Cl)c3CN21`: the Potency entry in experiment [1], in experiment [2], in experiment [3], in experiment [4], in experiment [5] and in experiment [6] was “inactive” in each case.

For the compound `CCCCCCCCCCCCCCCC(=O)OC(CC(=O)O)C[N+](C)(C)C` (stereo not given), the Potency entry in experiment [1], in experiment [2], in experiment [3], in experiment [4], in experiment [5] and in experiment [6] was “inactive” throughout.

For the compound `Cn1c(=O)c2[nH]c(-c3ccccc3)nc2n(C)c1=O`, the Potency result in experiment [1], in experiment [2], in experiment [3], in experiment [4], in experiment [5] and in experiment [6] was “inactive” throughout.

With `CCC(CO)Nc1nc(NCc2ccccc2)c2ncn(C(C)C)c2n1` (stereo not given), the Potency entry in experiment [1], in experiment [2], in experiment [3], in experiment [4], in experiment [5] and in experiment [6] was “inactive” in each case.

Turning to `COc1ccc(-c2ccc(N)[n+](CCCC(=O)O)n2)cc1`, the Potency entry in experiment [1], in experiment [2], in experiment [3], in experiment [4], in experiment [5] and in experiment [6] was “inactive” each time.

As to `O=c1[nH]c(=O)c2nc3ccccc3nc2[nH]1`, the Potency entry in experiment [1], in experiment [2], in experiment [3], in experiment [4], in experiment [5] and in experiment [6] was “inactive” each time.

For `OC[C@H]1NC[C@@H](O)[C@@H]1O`, the Potency entry in experiment [1], in experiment [2], in experiment [3], in experiment [4], in experiment [5] and in experiment [6] was “inactive” in each case.

Consider `CS(=O)(=O)c1cccc(CNc2nc(Nc3ccc4c(c3)CCC(=O)N4)ncc2C(F)(F)F)c1`, for which the Potency entry in experiment [1], in experiment [2], in experiment [3], in experiment [4], in experiment [5] and in experiment [6] was “inactive” each time.

For the compound `CC(=O)NCCc1c[nH]c2ccc(O)cc12`, the Potency entry in experiment [1], in experiment [2], in experiment [3], in experiment [4], in experiment [5] and in experiment [6] was “inactive” in each case.

Regarding `NS(=O)(=O)c1cccc2c1c([N+](=O)[O-])cc1nc(O)c(O)nc12`, the Potency result in experiment [1], in experiment [2], in experiment [3], in experiment [4], in experiment [5] and in experiment [6] was “inactive” each time.

For the origin of these results see PubChem BioAssay (Tox21).
